Data reported in PubChem BioAssay AID861 (The Scripps Research Institute Molecular Screening Center, 2007).
Hit rate of the full screen: of about 200,000 compounds, about 360 (0.18%) were called active. Rule as the data show it: active = inhibition above about 25%; inactive = the rest. Only a selection was taken, and actives are over-represented in it overall.

target: Toll-like receptor 4 (Homo sapiens) + Myeloid differentiation primary response protein MyD88 (Homo sapiens) (UniProt O00206+Q99836); experiment: inhibitors of TLR4-MyD88 association in cells, primary screen, cell-based, HeLa CL3-4, BLA complementation, FRET ratio (AID 861); settings: HeLa CL3-4 TLR4/MyD88 BLA complementation, at 8.4 µM, hits give high values;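 also: 0% = vehicle and 100% = reference inhibitor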
Sequence (O00206 whole entry, looked up): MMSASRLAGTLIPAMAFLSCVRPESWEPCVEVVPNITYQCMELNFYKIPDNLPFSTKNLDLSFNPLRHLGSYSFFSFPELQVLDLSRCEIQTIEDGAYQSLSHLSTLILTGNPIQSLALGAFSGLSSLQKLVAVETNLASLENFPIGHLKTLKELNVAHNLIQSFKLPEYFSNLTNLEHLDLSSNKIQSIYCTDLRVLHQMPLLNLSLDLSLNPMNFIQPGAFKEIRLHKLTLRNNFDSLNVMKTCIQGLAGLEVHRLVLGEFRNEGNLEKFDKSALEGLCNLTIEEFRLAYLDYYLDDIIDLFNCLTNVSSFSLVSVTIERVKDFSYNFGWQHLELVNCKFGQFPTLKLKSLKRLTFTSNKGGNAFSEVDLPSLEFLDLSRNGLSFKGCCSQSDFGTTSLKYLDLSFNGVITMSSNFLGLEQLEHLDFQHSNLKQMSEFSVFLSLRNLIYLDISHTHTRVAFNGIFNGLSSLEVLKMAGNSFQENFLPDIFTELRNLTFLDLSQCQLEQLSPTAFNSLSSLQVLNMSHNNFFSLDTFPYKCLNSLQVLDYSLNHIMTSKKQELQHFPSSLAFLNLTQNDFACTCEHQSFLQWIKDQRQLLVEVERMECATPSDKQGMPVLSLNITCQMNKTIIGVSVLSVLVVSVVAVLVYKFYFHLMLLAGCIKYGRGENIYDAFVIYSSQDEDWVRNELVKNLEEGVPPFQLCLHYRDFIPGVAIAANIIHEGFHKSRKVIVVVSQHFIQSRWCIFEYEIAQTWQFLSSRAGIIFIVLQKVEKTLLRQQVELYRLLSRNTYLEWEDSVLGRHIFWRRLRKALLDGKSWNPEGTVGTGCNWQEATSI
Sequence (Q99836 whole entry, looked up): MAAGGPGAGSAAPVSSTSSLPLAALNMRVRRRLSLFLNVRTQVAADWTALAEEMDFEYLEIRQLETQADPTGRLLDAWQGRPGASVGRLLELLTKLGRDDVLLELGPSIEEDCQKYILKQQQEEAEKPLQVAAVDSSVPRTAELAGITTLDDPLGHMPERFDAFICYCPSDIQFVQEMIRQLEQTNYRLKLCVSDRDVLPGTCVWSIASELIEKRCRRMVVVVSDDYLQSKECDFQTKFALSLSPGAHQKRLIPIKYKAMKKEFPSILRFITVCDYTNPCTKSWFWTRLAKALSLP

SMILES	inhibition
CN(C)CCCN=Cc1c(O)n(Cc2ccco2)c(=O)[nH]c1=O	-1.36% (inactive)
CC(C)c1ccc(O)c(CN2CCN(c3ccccc3)CC2)c1	-8.07% (inactive)
Fc1cccc(F)c1CN1CCN(Cc2c(F)cccc2F)CC1	6.5% (inactive)
COc1ccc(CN2CCN(c3ccccc3F)CC2)c(OC)c1	29.3% (active)
CCOc1ccc(C2SCC(=O)Nc3c2c(C)nn3C2CCOC(C)(C)C2)cc1 (stereo not given)	-12% (inactive)
